# The list is not random: actives were taken first. Their share in the collection is about 2.6%.
# PAFAH2 inh = PAFAH2 enzyme inhibitors, primary screen, biochemical, fluorescence polarization, human; Platelet-activating factor acetylhydrolase 2, cytoplasmic (Homo sapiens), Q99487; recombinant PAFAH2, FP-rhodamine activity probe; inhibition, % at 3.39 µM; 340,000 compounds, 0.99% hits;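 active means inhibition above the mean over all tested compounds plus 3 SD, cut at about 30% in these data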;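 further: inhibitors block probe labeling of enzyme so polarization drops; 0% = enzyme with DMSO and 100% = wells lacking PAFAH2 protein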
# PAFAH1B3 inh = PAFAH1B3 enzyme inhibitors, primary screen, biochemical, fluorescence polarization, human; 340,000 compounds, 0.28% hits; recombinant PAFAH1B3, FP-rhodamine probe; inhibition, % at 3.39 µM;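 active means inhibition above the screen-wide average of all tested compounds plus 3 SD, cut at about 25% in these data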;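 further: 0% = enzyme with DMSO only and 100% = wells lacking PAFAH1B3 protein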
# pPAFAH FP inh = pPAFAH enzyme inhibitors, primary screen, biochemical, fluorescence polarization, human; recombinant pPAFAH, FP-rhodamine probe fluorescence polarization; inhibition, % at 3.39 µM; 330,000 compounds, 1.5% hits; AID 463082, 2010;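 active means inhibition above the mean inhibition across the screen plus 3 SD, cut at about 25% in these data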;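 further: inhibitors block binding of the rhodamine activity-based probe so polarization drops; 0% = enzyme with DMSO and 100% = wells lacking pPAFAH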
# Target sequence (Q13093 whole entry, looked up): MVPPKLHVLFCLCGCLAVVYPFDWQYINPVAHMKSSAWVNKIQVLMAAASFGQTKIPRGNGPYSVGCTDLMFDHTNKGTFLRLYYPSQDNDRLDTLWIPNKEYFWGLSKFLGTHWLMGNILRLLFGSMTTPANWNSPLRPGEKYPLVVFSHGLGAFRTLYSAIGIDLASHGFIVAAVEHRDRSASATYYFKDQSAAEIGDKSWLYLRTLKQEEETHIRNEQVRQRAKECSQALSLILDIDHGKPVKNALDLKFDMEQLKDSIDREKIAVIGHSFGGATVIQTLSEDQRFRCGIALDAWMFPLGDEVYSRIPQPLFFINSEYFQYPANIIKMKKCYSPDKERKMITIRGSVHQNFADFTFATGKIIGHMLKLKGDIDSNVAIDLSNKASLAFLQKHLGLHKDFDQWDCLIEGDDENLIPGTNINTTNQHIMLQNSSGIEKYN
# PKA-R2B activ = activators of PKA-R2B holoenzyme, primary screen, biochemical, fluorescence polarization, Cy5-IP20, human. 340,000 compounds, 0.079% hits. activation, % at 11.4 µM. PKA-R2B holoenzyme dissociation; R2B truncated from residue 108, S112A mutant; 0% DMSO only, 100% 113 µM cGMP;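 active means activation above a cutoff set at the mean over all compounds plus 3 SD, cut at about 18% in these data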;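 further: higher means more holoenzyme dissociation and a rise in polarization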
# PKA-R1A act = activators of PKA-R1A holoenzyme, primary screen, biochemical, fluorescence polarization, Cy5-IP20, bovine R1A, mouse PKAc | cAMP-dependent protein kinase type I-alpha regulatory subunit (Bos taurus) + … | 340,000 compounds, 0.083% hits | PKA-R1A dissociation; scaled: DMSO 0%, 113 µM cGMP 100% | AID 504707, 2011 | activation, % at 11.4 µM;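 active means percent activation above the mean of all tested compounds plus 3 SD, cut at about 19% in these data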;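 further: higher means more PKAc released from R1A so a rise in polarization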
# PAFAH1B2 FP inh = PAFAH1B2 enzyme inhibitors, primary screen, biochemical, fluorescence polarization, human | Platelet-activating factor acetylhydrolase IB subunit alpha2 (Homo sapiens), P68402 | recombinant PAFAH1B2, FP-rhodamine activity probe | inhibition, % at 3.39 µM | 340,000 compounds, 1.2% hits | AID 492953, 2010;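 active means inhibition above the mean of all tested compounds plus 3 SD, cut at about 24% in these data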;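 further: 0% = enzyme with DMSO and 100% = wells lacking PAFAH1B2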
# PAFAH2 confirm = PAFAH2 enzyme inhibitors, confirmation, biochemical, fluorescence polarization, human; shares compounds with PAFAH2 inh; recombinant PAFAH2, FP-rhodamine activity probe; inhibition, % at 3.39 µM; 2,300 compounds, 65% hits; AID 493030, 2011;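 active means mean inhibition over three repeats above a set limit taken from the earlier primary screen, cut at about 30% in these data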;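 further: inhibitor blocks binding of rhodamine activity probe so polarization falls; 0% = enzyme with DMSO and 100% = wells lacking PAFAH2 protein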
# * marks the source's active call; other numbers are inactive results; · = not tested or not shown.
SMILES,PAFAH2 inh,PAFAH1B3 inh,pPAFAH FP inh,PKA-R2B activ,PKA-R1A act,PAFAH1B2 FP inh,PAFAH2 confirm
COc1ccc(C(=O)Nc2nncs2)cc1S(=O)(=O)N1CCOCC1,-3,0,2,-8,-1,7,·
CC(=O)Oc1cccc(N2C(=O)c3ccc(C(=O)O)cc3C2=O)c1,5,7,4,-7,-4,2,·
CC1CCCC(NC(=O)COC(=O)c2ccc3ncsc3c2)C1C (configuration not stated),85*,3,-4,2,6,4,76*
COc1ccc(CNC(=O)COC(=O)c2ccccc2C(=O)c2ccccc2)cc1,-6,6,4,3,-11,1,·
COc1ccc(OC2CCN(S(=O)(=O)c3ccc(OC)c(OC)c3)CC2)cc1,6,-1,6,-10,6,3,·
COc1cccc(NC(=O)COC(=O)C2CC3CCCC(C2)C3=O)c1 (configuration not stated),58*,-2,-3,4,-4,9,54*
O=C(COC(=O)C1CC1)Nc1ccc(OC(F)F)cc1,55*,9,13,-1,-3,1,46*
COc1ccc(CCNC(=O)COC(=O)c2ccc(C)s2)cc1,56*,4,13,1,-4,7,47*
COc1ccc(-n2cnc(=S)[nH]c2=S)cc1,-2,4,·,-6,-5,-2,·
COc1cccc(CNS(=O)(=O)c2ccccc2Br)c1OC,-4,3,·,-4,-9,5,·
Oc1[nH]c2ccccc2c1N=Nc1nc2ccccc2s1,52*,-3,8,-10,-6,7,20
CCc1nnc(NC(=O)CSc2nnc(-c3ccccc3NC(=O)c3ccccc3)o2)s1,34*,3,0,4,-10,4,-3
COc1ccc(OC)c(/C=C/C(=O)OCC(=O)Nc2ccc(Cl)c(S(=O)(=O)N(C)C)c2)c1,45*,-1,-2,-2,-11,3,42*
CCOc1ccc(NC(=O)c2cc3ccccc3cc2O)cc1,-6,3,15,-2,-3,-3,·
CCC1(C)Cc2ccccc2C(=O)N1 (configuration not stated),0,4,-5,3,-3,5,·
Cc1ccc(S(=O)(=O)N(C)C)cc1NC(=O)COC(=O)c1ccc(Cl)cc1,35*,10,6,2,10,6,26
Cc1ccc(C(=O)OCC(=O)Nc2ccc(N(C)C)cc2)cc1NC(=O)c1ccco1,41*,3,1,0,-5,-2,35*
Cn1c(=O)c2c(ncn2CC(=O)Nc2cc(S(=O)(=O)N3CCCCC3)ccc2O)n(C)c1=O,32*,3,-3,-2,-13,1,21
CCc1ccc(S(=O)(=O)Nc2ccc(O)c3c(=O)cc(-c4ccccc4Cl)oc23)cc1,-10,10,0,-1,-4,1,·
C[n+]1c(-c2ccccc2)cc2c(=Cc3ccccc3)c3ccccc3n21,59*,20,·,8,1,-5,15
COc1ccc(NC(=O)COC(=O)CN2C(=O)c3ccccc3C2=O)cc1,8,5,·,9,1,2,·
Cc1ccc(NC(=O)COC(=O)c2c(C)nn(-c3ccccc3)c2C)cc1,19,1,2,0,-5,-1,·
COc1cccc(C(=O)OCC(=O)Nc2cc(C)on2)c1OC,74*,7,8,-1,-11,2,52*
CC(C)(C)c1ccc(C(=O)OCC(=O)NCc2ccco2)cc1,55*,12,19,-6,2,11,57*
O=C1NC2(NN1c1ccccc1)C1CC3CC(C1)CC2C3 (configuration not stated),-1,1,4,1,-8,2,·
SMILES,PAFAH2 inh,PAFAH1B3 inh,pPAFAH FP inh,PKA-R2B activ,PKA-R1A act,PAFAH1B2 FP inh,PAFAH2 confirm
COc1cc(C(=O)OCC(=O)N2CCCCCC2)c([N+](=O)[O-])cc1OC,35*,12,3,6,-4,6,24
COc1ccc(CCNC(=O)c2c(C)nn(-c3ccccc3)c2Cl)cc1OC,-4,3,-1,-3,-3,0,·
CC1CCCCN1C(=O)/C(=C\c1ccccc1)c1ccccc1 (configuration not stated),38*,5,-4,-1,-5,8,9
CCN1CCN(Cc2c(O)ccc3c2O/C(=C\c2ccc(C)cc2)C3=O)CC1,33*,1,4,-13,2,-1,25
FC(F)(F)C(F)(F)c1nc2nc(Cl)c(Cl)nc2[nH]1,·,·,·,-1,7,·,·
COc1ccc(S(=O)(=O)N2CCN(c3ccc(F)cc3)CC2)cc1C(=O)N1CCCC1,12,8,1,-4,0,8,·
N#Cc1ccccc1OCC(=O)NCCNC(=O)COc1ccccc1C#N,-1,2,4,6,0,0,·
COc1cc(C(=O)OCC(=O)NCCC2=CCCCC2)ccc1OCC(C)C,41*,-2,7,-1,-7,4,43*
O=C(COC(=O)c1ccccc1F)NC1CC1,30*,7,7,-1,-6,5,28
Cc1cc(C(=O)OCC(=O)NC2CCC(C)CC2)c(C)o1 (configuration not stated),71*,4,2,-1,-5,4,69*
CCCCC(=O)OCC(=O)Nc1ccc(OC(F)F)cc1,25,4,8,13,-14,-1,·
O=C1C(=Cc2ccco2)CCCC1=Cc1ccco1,10,-1,·,1,-1,2,·
CCC(C(=O)NCC1CCCO1)n1nc(C)c2sc3ccccc3c2c1=O (configuration not stated),4,2,0,4,1,-5,·
CC(C)c1ccc(NC(=O)COC(=O)C2CCCCC2)cc1,45*,2,7,-8,-7,2,29
O=C(COC(=O)c1ccc(OC(F)F)cc1)NCCC1=CCCCC1,41*,-2,22,-6,-18,1,15
O=C(ON=C1CCN(S(=O)(=O)c2ccccc2)CC1)c1ccccc1,91*,6,2,2,-1,10,83*

# High-throughput results (PubChem BioAssay)
